Tau fibril FP = inhibitors of human tau fibril formation; K18 P301L tau heparin fibrillization, Alexa594 FP, 6 h; Potency, µM (top dose mostly 57.7 µM), without a hit: at the top dose activity, negative = inhibition, most hits filed as inhibitors; actives 0.39% (n = 280,000); also: potency is read from the fitted curve at half-maximal effect; nearly all actives have a fitted effect of over 55% in size
Target sequence (P10636 561-689 P618L limits assumed): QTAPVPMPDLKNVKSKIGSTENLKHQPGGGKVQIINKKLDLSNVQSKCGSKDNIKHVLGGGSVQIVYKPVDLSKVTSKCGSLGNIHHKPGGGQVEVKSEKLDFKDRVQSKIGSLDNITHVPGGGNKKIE
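Steps: dispense K18 P301L tau (15 uM plus 0.24 uM Alexa 594 tracer, final) in pH 7 sodium acetate; add compound; add heparin (20 uM final); incubate 6 hr, 37 C; add ThT (30 uM final); after 1 hr ambient, read FP.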
Sfp inh = inhibitors of Bacillus subtilis Sfp phosphopantetheinyl transferase | Potency, µM, for the others: largest response in the series, negative = inhibition, actives largely listed as inhibitors | Biochemical Sfp PPTase activity, qHTS | Q9F4F7 | actives 3.5% (n = 310,000);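 also: the enzyme is Sfp with the accession as filed and its product quenches rhodamine fluorescence; potency is read from the fitted curve at half-maximal effect; 0% = enzyme reaction without inhibitor and -100% = no enzyme wells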
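With Hepes-Na pH 7.6 buffer containing 10 mM MgCl2, Sfp (15 nM) modified BHQ-2-YbbR (12.5 uM) using rhodamine-CoA (5 uM). Two reads 30 minutes apart at 525/598 nm yielded each well's rate.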
Tau ThT inhib = blocks human tau fibril formation measured by thioflavin T | P10636 | recombinant tau K18 P301L, heparin-induced fibrillization, ThT fluorescence | Potency, µM (highest dose often 57.4 µM), for inactives: at the top dose activity, negative = inhibition, hits mostly inhibitors | actives 2.1% (n = 270,000) | AID 1460; also: potency is read from the fitted curve at half-maximal effect; nearly all actives have a fitted effect of over 55% in size
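Fibril formation assay: tau K18 P301L at 15 uM with trace Alexa 594 label, heparin inducer 20 uM, pH 7 sodium acetate buffer, 37 C for 6 hr; endpoint ThT signal.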
Tau fluor counter = counter-screen for tau fibril formation inhibitors; tau K18 P301L (four-repeat tau fragment) Alexa594 fluorescence, heparin fibrillization; Potency, µM (series often up to 57.7 µM), for the others: at the top dose activity change, negative = decrease; actives 0.93% (n = 280,000); also: potency is read from the fitted curve at half-maximal effect; nearly all actives have a fitted effect of over 55% in size
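Human K18 P301L tau (15 uM unlabeled plus 0.24 uM Alexa 594-labeled, final) in 100 mM sodium acetate pH 7 was mixed with compound and 20 uM heparin and incubated 6 hr at 37 C.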
Coupling enz = inhibits coupling enzyme system, counter-screen for aldolase hits | AID 2472 | activity change, negative = inhibition, % at 58.2 µM, hits read low | coupling enzyme system counterscreen, AmpLite Red fluorescence | actives 0.67% (n = 290,000); in the data active = activity change below about -30%
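Counterscreen of the coupled detection system alone, without aldolase: glyceraldehyde-3-phosphate coupling enzymes plus AmpLite Red readout. Compounds at 57.5 uM final, 10 min RT preincubation, 20 min RT reaction, fluorescence 525/598 nm.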
G9a block = blocks human histone lysine methyltransferase G9a; Q96KQ7; G9a H3K9 monomethylation, AlphaScreen, 2 h; Potency, µM (top dose mostly 102 µM), inactives show top-dose activity, negative = inhibition, usual class: inhibitors; actives 8.8% (n = 350,000); AID 504332; also: potency is read from the fitted curve at half-maximal effect; nearly all actives have a fitted effect of over 75% in size
Target sequence (Q96KQ7 913-1193 limits assumed): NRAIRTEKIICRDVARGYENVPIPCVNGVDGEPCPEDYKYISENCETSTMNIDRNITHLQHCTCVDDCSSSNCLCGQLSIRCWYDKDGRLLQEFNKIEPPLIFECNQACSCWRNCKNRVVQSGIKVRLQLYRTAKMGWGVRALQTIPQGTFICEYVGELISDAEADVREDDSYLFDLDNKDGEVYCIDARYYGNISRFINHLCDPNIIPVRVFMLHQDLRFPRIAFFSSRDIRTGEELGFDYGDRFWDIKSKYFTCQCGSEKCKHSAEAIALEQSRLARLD
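AlphaScreen read-out: biotin-H3K9 peptide (500 nM) methylation by 20 nM enzyme with 20 uM SAM, 2 h at room temperature after 15 min compound preincubation; anti-monomethyl H3K9 antibody plus donor/acceptor beads, 10 min dark.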
* = called active by the depositor; ? = inconclusive; · = no result shown; [ ] = remark or other dose. The list is not random: actives were taken first. Their share in the collection is about 11%. Unless noted, calls follow the shape of the dose curve; as a rule, active = well fitted curve in the direction sought with a large enough effect; inconclusive = small, poorly fitted or top-dose-only effect, or another doubt; inactive = no such curve, though single readings can be large; an effect the other way counts as inactive or inconclusive. Unless noted, % is scaled to controls: 0 for no effect and ±100 for the full control effect.

SMILES	Tau fibril FP	Sfp inh	Tau ThT inhib	Tau fluor counter	Coupling enz	G9a block
Cc1noc(C)c1CNCc1ccccc1	·	-22%	·	·	4	4.5µM*
CCc1cc(C(=O)N2CCCC(C(=O)c3ccc(C(F)(F)F)cc3)C2)n(C)n1 (stereo unspecified)	·	-2%	·	·	0	·
O=C(NNc1c2ccccc2nc2ccccc12)c1ccc(O)cc1	2%	-23%	?	?	-2	?
COc1ccc(C(=O)N2CCN(Cc3cc(OC)c(O)c(OC)c3)CC2)cc1OC	1%	?	?	?	-9	4µM*
Cc1cc2cc3c(cc2nc1SCc1ccccn1)OCCO3	-2%	5%	-10%	-7%	-1	26%[59 µM]
COc1cc(C(=S)N2CCC(C)CC2)ccc1O	-9%	45µM*	?	-11%	3	7.9µM*
COc1ccc(C(=O)n2cnnc2N)cc1	-2%	6%	-18%	-6%	-1	?
COc1ccc2[nH]cc(CCO)c2c1	6%	10%	-7%	-7%	·	29%[59 µM]
COc1ccc(Cl)cc1N=Nc1ncc[nH]1	-13%	6%	13µM*	-19%	0	5%[59 µM]
c1ccc(CSc2ccc3nnc(-c4ccccn4)n3n2)cc1	-2%	8%	-8%	-5%	1	3%
Clc1ccc(-n2nnc(-c3nccs3)n2)cc1Cl	?	40µM*	?	-1%	2	3.2µM*
COc1ccc(S(=O)(=O)N2CCN(CC3CC=CCC3)CC2)cc1 (stereo unspecified)	·	-3%	·	·	3	21%
Cc1cccc(-n2c(SCc3cc(=O)n4ccsc4n3)nc3ccccc32)c1	-1%	6%	3%	1%	2	5µM*
O=C1ON=C(c2ccccc2)/C1=C/c1cccnc1	5%	12%	3%	8%	2	45µM*
CN(C)c1ccc(C(=O)OCC(=O)Nc2ccc(N3CCOCC3)cc2)cc1	0%	9%	-6%	-22%	1	0%
COc1ccc(Br)cc1/C=c1\sc2nc(-c3ccco3)nn2c1=O	?	?	?	-15%	0	?
CCCCC(CC)CCC(CC(C)C)OS(=O)(=O)O (stereo unspecified)	·	13%	·	·	·	-3%[12.7 µM]
O=C(Nc1ccccc1C(=O)NCCCN1CCOCC1)c1ccc(F)cc1	·	7%	·	·	·	-11%[12.7 µM]
Cc1c(CNCCC2=CCCCC2)c(C(=O)O)c(C)n1Cc1ccccc1	-3%	11%	-14%	-13%	9	50µM*
O=C(Nc1sc2c(c1C(=O)O)CCC2)c1ccccc1	-1%	3%	?	-28%	-21	?
COc1ccc(CCNC(c2ccc(F)cc2)c2nnc(-c3ccccc3Cl)o2)cc1OC (stereo unspecified)	0%	·	-15%	-20%	·	-37%[59 µM]
CC(=O)N1CCc2cc(Br)cc(S(=O)(=O)CCC(=O)Nc3ccc(C)cc3Cl)c21	-8%	·	-7%	-14%	·	?
CN(CC1CCOCC1)C(=O)CC1C(=O)NCCN1Cc1ccc(-c2ccccc2)cc1 (stereo unspecified)	-7%	15%	?	-13%	1	4%
CCC(C)(C)C1CCC2(CC1)NC(=O)N(CC(=O)N1CCN(S(=O)(=O)c3cc(C)ccc3C)CC1)C2=O (stereo unspecified)	·	20%	·	·	-8	6%
Cc1ccc2cccc(OCC(=O)c3cc(C)n(Cc4ccco4)c3C)c2n1	-2%	56µM*	-9%	-4%	-16	?
SMILES	Tau fibril FP	Sfp inh	Tau ThT inhib	Tau fluor counter	Coupling enz	G9a block
Cc1cccc(NC(=O)/C(C#N)=C\c2ccc(C(=O)O)cc2)c1	3%	35µM*	-3%	-3%	5	-46%
c1cncc(CNc2nc(-c3cccnc3)nc3ccccc23)c1	·	13%	·	·	3	-7%
COC(=O)[C@@]1(Cc2ccc(OC)cc2)[C@H]2c3cc(C(=O)N(C)C)n(CCc4c[nH]c5ccc(O)cc45)c3C[C@H]2CN1C(=O)c1ccccc1	2%	12%	-9%	-13%	-2	·
O=C(O)CC/C(=N\Nc1ccc(S(=O)(=O)N2CCOCC2)cc1[N+](=O)[O-])c1cccs1	6%	1%	11µM*	-17%	10	?
CC(Sc1nn(-c2ccc(F)cc2)c(=S)s1)C(=O)c1c(N)n(C)c(=O)n(C)c1=O (stereo unspecified)	·	·	·	·	·	50µM*
Cc1ccc(C2=C(c3ccc([N+](=O)[O-])cc3)C(=O)OC2)cc1C	6%	6%	-16%	-15%	3	?
Cc1cc(N2CCN(c3ccc(C(F)(F)F)cc3[N+](=O)[O-])CC2)c2ccccc2n1	·	71µM*	·	·	-1	·
C=CCC1C=CC(Oc2ccc(OC)cc2)C(CO)O1 (stereo unspecified)	-2%[11.6 µM]	-13%	-14%[11.5 µM]	-12%[11.6 µM]	-1	·
COC(=O)c1cc2oc3ccccc3c2n1Cc1nc(-c2ccccc2Cl)oc1C	?	·	-9%	-19%	·	-23%[59 µM]
Cc1n[nH]c(C)c1Sc1ccccc1[N+](=O)[O-]	-2%	6%	-4%	-8%	-5	-27%
CCCCn1c(SCN2C(=O)c3ccccc3C2=O)nc2cc(S(N)(=O)=O)ccc21	1%	1%	-19%	-13%	-4	40µM*
Cc1ccc(Cl)cc1N1CCN(CCCNC(=O)C2COc3ccccc3C2)CC1 (stereo unspecified)	-8%	·	-15%	-18%	·	-5%[59 µM]
CN(Cc1ccccc1)C(=O)[C@H]1CCC(=O)N1Cc1ccco1	-7%	?	-16%	-5%	2	45µM*
CC(C)C[C@H](NC(=O)c1[nH]cnc1C(=O)Nc1ccccc1)C(=O)OC(C)(C)C	22µM*	29%	9%	?	-13	-1%[12.7 µM]
O=C(O)c1ccccc1-c1ccc(/C=c2\sc3nc4cc(Br)cnc4n3c2=O)o1	?	35µM*	?	-20%	-14	?
CCCOc1ccc(N2C(=O)CC(N3CCN(c4nc5ccccc5s4)CC3)C2=O)cc1 (stereo unspecified)	3%	4%	-10%	11%	-1	45µM*
CCCOc1ccc(C2C(C(=O)c3ccc(C)o3)=C(O)C(=O)N2Cc2ccco2)cc1 (stereo unspecified)	·	?	·	·	·	50µM*
COc1ccc(C(CNc2ccc(S(=O)(=O)N3CCCC3)cc2[N+](=O)[O-])N2CCCC2)cc1 (stereo unspecified)	10%	4%	-3%	-8%	3	?
Cc1nc2sc(C(=O)O)c(N)c2c2c1COC(C)(C)C2	5%	40µM*	?	-22%	-3	3.2µM*

Bioassay records as filed in PubChem BioAssay.
